These results are taken from ChEMBL document CHEMBL3988442, “University of Dundee, Small-Polar-MMV Screening Library” (2021).

In all, about 69,000 compounds went through this assay and about 420 (0.61%) showed an effect of 50% or more. Shown is part of a subset that was picked to be rich in strong results.

In this test the target is T1, Histidine--tRNA ligase (Leishmania infantum) (UniProt A4I591).
T1 sequence (whole entry): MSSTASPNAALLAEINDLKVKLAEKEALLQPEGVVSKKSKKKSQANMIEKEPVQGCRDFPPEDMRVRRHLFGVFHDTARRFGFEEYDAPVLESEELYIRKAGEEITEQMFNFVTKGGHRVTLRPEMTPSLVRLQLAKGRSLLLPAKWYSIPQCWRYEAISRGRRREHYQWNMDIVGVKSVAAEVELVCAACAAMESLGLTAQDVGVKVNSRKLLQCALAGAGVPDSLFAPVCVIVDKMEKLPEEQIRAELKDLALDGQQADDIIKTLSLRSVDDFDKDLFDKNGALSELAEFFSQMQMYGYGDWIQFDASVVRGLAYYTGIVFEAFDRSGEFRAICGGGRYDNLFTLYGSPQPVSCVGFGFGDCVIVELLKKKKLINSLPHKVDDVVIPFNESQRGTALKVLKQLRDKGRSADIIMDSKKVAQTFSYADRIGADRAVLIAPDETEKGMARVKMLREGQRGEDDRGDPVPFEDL
The test can be described thus: Leishmania infantum Histidine tRNA synthetase (LdHisRS). It counts as functional. Details: scale not given: in the data most compounds retested in dose-response had high values. As to conditions: 30 µM.
For `c1ccc(COC[C@H]2CC[C@H]3[C@H](CCN3Cc3ccccn3)O2)nc1`, the Percent Effect was 10%.
Under `c1cc(CN2CC[C@H]3O[C@@H](COCC4CCOCC4)CC[C@H]32)ccn1` stands 22%; under `Cc1ccc(-c2ncc(C(=O)N3CCCN4CCC[C@H]4C3)c(O)n2)cc1`, 11%.
Next, `COCCNC(=O)[C@H]1CC[C@@H]2[C@@H](CCN2S(C)(=O)=O)O1`: 22.9%; `CCOc1ccc2nc(CN3CCC(CNC(C)=O)C3)ccc2c1` (centres undefined): 37.3%.
Next, `CCN1CCN(Cc2coc(-c3cccc(F)c3)n2)CC1`: 21.9%; `COCCN(C(=O)c1cnccn1)c1nc2c(s1)CCc1c-2cnn1C`: 51%.
For the compound `CS(=O)(=O)NC1CCN(C(=O)NCC2CCCO2)CC1` (centres undefined), the Percent Effect is 11%.
Next, `Brc1cccc(C2(CNCc3cc[nH]c3)CCOCC2)c1`: 40.9%.
As to `Cc1nc([C@@H]2C[C@@H]3CCN(C(=O)c4ccsc4)C[C@H]3O2)no1`, the Percent Effect worked out at 0%.
Under `CN(C)CCN1C[C@@H]2CN(c3ccccc3)C[C@@H]2C1=O` stands 6.36%; under `NC(=O)c1cc(-n2cc(-c3cccc(C(=O)O)c3)cn2)cs1`, 10.5%; under `CN1CCN(Cc2c(-c3ccco3)[nH]c3ncccc23)CC1`, 18.8%.
In the case of `Cn1cc(CNc2cnn(CC3CCCO3)c2)c(-c2ccncc2)n1` (centres undefined), the Percent Effect is 30.7%.
`Cc1cnc2n(c1=O)CC(C(=O)Nc1cccc3cccnc13)CS2` (centres undefined): the Percent Effect stood at 67.3%.
Next, `CC(Nc1nc(-c2ccccc2)nc2c1CCNCC2)c1cccnc1` (centres undefined): 16.4%; `O=C(Nc1cnccn1)[C@H]1COC[C@H]2CN(c3ncc(F)cn3)C[C@H]21`: 18.8%; `CCOc1cccc(C(=O)N2C[C@H]3CC[C@@H]2CN(C(=O)C2CCC2)C3)c1`: 4%.
Under `O=C(Nc1cccnc1)C1=Cc2ccccc2OC1` stands 25%; under `COc1ccc2c(c1)CC(NCc1cccc(OCC(N)=O)c1)CC2` (centres undefined), 59%; under `NCC1Cc2cc(-c3cnccn3)cc(Cl)c2O1` (centres undefined), 11%.
Under `COc1cc(F)c(CN2CCN(CC(C)C)C(=O)C2C)cc1OC` (centres undefined) stands 10.8%; under `COCCCSc1ccc(NCc2scnc2C)cc1`, 9.09%; under `CN1CCC/C1=N\S(=O)(=O)c1ccc(NC(=O)c2ccc(F)cc2)cc1`, 15.6%.
In the case of `COc1cccc(-c2n[nH]c3c2CN(C(=O)c2cccc(=O)[nH]2)CC3)c1`, the Percent Effect came out at 65.6%.
Next, `Cc1noc([C@@H]2C[C@H]3CN(CC4CCOCC4)C[C@H]3O2)n1`: 10.5%; `Fc1cnc(N2CCC3(CC2)CC(OCc2cccnc2)CO3)nc1` (centres undefined): 8.77%.
`CCOC(=O)[C@]12CCCN(Cc3nccs3)C[C@H]1CN(C(C)=O)C2`: the Percent Effect was found to be 10.7%.
Under `Cc1cc(C(=O)NCC(F)(F)F)c2c(C3CCNCC3)noc2n1` stands 19.3%; under `Cc1oc(C)c(C(=O)N2CCN(Cc3cscn3)CC2)c1C`, 13.3%.
Under `Cc1noc(C(C)Nc2ccc(N3CCOCC3)cc2C)n1` (centres undefined) stands 63%.
Under `CC1CCN(Cc2ccccc2CNC(=O)C2CNC(=O)N2)CC1` (centres undefined) stands 5.18%; under `Cn1cccc(NC(=O)COc2ccc(Br)cc2)c1=O`, 26.1%.
For `Nc1nccc(C2CN(Cc3ccc(-c4ccccc4C(=O)O)o3)C2)n1`, the Percent Effect amounted to 54.9%.
On to `COc1cccc([C@@H]2N[C@H](c3nccs3)Cc3ccsc32)c1OC`, for which the Percent Effect worked out at 9.86%.
As to `Cn1nc2c(cc1=O)CN(CC(=O)Nc1nccs1)CC2`, the Percent Effect came to 48.2%.
Next, `O=S1(=O)C[C@@H]2[C@H](C1)N(Cc1cc(F)cc(Cl)c1)CCN2CCO`: 0%; `CCCn1cc(-c2cc(-c3cnc(OC)nc3)c(C#N)c(N)n2)c(C)n1`: 16.4%; `Cc1nc(CNCc2cccc(OC34CCCN(CC3)C4)c2)n[nH]1` (centres undefined): 24.7%.
For the compound `Cc1ccc(CN2CC[C@@H]3[C@@H](CO[C@H]3CN(C)C)C2)o1`, the Percent Effect is 10%.
Next, `CCCN(C(=O)c1cnc(C)cn1)c1nc2c(s1)CCc1c-2cnn1C`: 99%; `CN(C)CCCN(C)c1nccc(N2CCN[C@H]3CS(=O)(=O)C[C@H]32)n1`: 12.9%; `CCn1cc(C(=O)Nc2cc(C(=O)OC)ccc2C(=O)OC)cn1`: 10.3%.
Next, `CS(=O)(=O)N1C[C@H]2N(c3ncccn3)CCC[C@@]2(C(=O)NCC2CC2)C1`: 6.36%.
Next, `O=C(Cc1cccc(F)c1)N1C[C@H]2CN(Cc3cccnc3)C[C@H]2C1`: 3.85%.
On to `Cc1ccc(C(=O)N2[C@@H]3CC[C@H]2CN(C)C(=O)C3)c(=O)[nH]1`, for which the Percent Effect is 15.9%.
Take `c1cnnc(N2CCCC(NCc3nc(-c4cccs4)no3)C2)c1` (centres undefined): the Percent Effect is 24.7%.
Under `c1ccc(-n2ccc(CNCC3CCCN3c3cccnn3)n2)cc1` (centres undefined) stands 25.4%.
Under `NC(=O)N1C[C@@H]2CN(C(=O)c3ccco3)C[C@@H]2C1` stands 15.5%; under `c1cc(-c2ccc3c(c2)CCC32CCNCC2)ccn1`, 53.5%.
Next, `CCn1nc2c(cc1=O)CN(Cc1nc(-c3ccccn3)no1)CC2`: 85.1%; `c1ccc(Cn2ccnc2CNCC2CCCN2c2cccnn2)cc1` (centres undefined): 5.36%.
With `Cc1cc(O)ncc1NS(=O)(=O)c1cccc(F)c1F`, the Percent Effect stood at 95.2%.
Next, `CCn1nc2c(cc1=O)CN(CC(=O)N(C)c1nccs1)CC2`: 5.56%.
